# Experimental data from PubChem BioAssay (NCATS).
# Records with an inconclusive call do not appear. Active and inactive are the calls of the source. Unless noted, calls come from the whole dose curve; as a rule, active = well fitted curve in the direction sought with a large enough effect; inconclusive = small, poorly fitted or top-dose-only effect, or another doubt; inactive = no such curve, though single readings can be large; an effect the other way counts as inactive or inconclusive.
# Assays:
# [1] = P-glycoprotein substrates identified in KB-3-1 adenocarcinoma cell line, qHTS therapeutic library screen (AID 1346986); note: nearly all actives have a fitted effect of over 60% in size;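 note: potency is the fitted concentration of half-maximal effect; potency is for cytotoxicity meaning loss of cell viability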
# Procedure, shortened: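 In 1536-well format, 500 cells/well received pinned compound titrations and were incubated 72 h, 5% CO2. Viability was read by CellTiter-Glo; cytotoxic if AC50 < 10 uM and efficacy >50%.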
# [2] = P-glycoprotein substrates identified in KB-8-5-11 adenocarcinoma cell line, qHTS therapeutic library screen (AID 1346987); note: nearly all actives have a fitted effect of over 65% in size; note: potency is the fitted concentration of half-maximal effect
# Procedure, shortened: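 Compounds are pinned in dose-response onto KB-8-5-11 cells (500 cells/well, colchicine-free medium) and left 72 h at 37 degree C. CellTiter-Glo luminescence then yields AC50 values.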
# [3] = molecular target: Calcium and integrin-binding protein 1 (Homo sapiens) (UniProt Q99828); experiment: Primary qHTS for Identification of Calcium Integrin Binding Protein 1 (CIB1) Competitor (AID 1508620);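 note: GST tagged CIB1 binding a fluorescein labelled alphaIIb integrin peptide tracer; top concentration of the series differs between compounds; % is set by controls: 0 for no effect and ±100 for the full control effect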
# Chain of Calcium and integrin-binding protein 1 (Homo sapiens) (Q99828 whole entry, looked up): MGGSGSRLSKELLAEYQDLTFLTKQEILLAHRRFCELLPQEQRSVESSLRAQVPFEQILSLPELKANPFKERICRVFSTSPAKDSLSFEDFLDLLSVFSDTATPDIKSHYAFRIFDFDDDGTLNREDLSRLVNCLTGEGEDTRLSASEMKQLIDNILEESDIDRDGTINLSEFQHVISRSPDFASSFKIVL
# Procedure, shortened: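 Fluorescence polarization competition: GST-tagged CIB1 (1 uM final) preincubated with compound 15 min at room temperature, then FITC-labelled alphaIIb peptide (100 nM final) added. After 15 min at room temperature, polarization read at Ex 480/Em 540.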
# [4] = molecular target: Glutathione peroxidase 1 (Homo sapiens) (UniProt P07203); experiment: Primary qHTS Assay for Inhibitors of Recombinant Selenoprotein Glutathione Peroxidase 1 (GPX1) (AID 1845191); note: nearly all actives have a fitted effect of over 65% in size
# Chain of Glutathione peroxidase 1 (Homo sapiens) (P07203 whole entry, looked up): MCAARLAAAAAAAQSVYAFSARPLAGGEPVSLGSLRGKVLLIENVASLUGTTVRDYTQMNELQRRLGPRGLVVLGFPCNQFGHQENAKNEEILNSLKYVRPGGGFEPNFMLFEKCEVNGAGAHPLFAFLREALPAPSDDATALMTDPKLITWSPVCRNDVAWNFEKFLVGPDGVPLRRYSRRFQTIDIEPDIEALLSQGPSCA
# Procedure, shortened: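 GR-coupled readout: NADPH consumption tracked by fluorescence, ex 340/em 450 nm, at t=0 and after 15 min at RT. Final mix 10 nM GPX1, 1 mM GSH, 0.5 mM CHP, 0.5 mM NADPH, 100 nM GR, 0.01% BSA, following 30 min enzyme–compound preincubation.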
# [5] = Primary qHTS for inhibitors of nuclear receptor binding SET domain protein 2 (NSD2) in an isogenic RCH-ACV NSD2 p.E1099K mutant (9B) (AID 1645876); note: nearly all actives have a fitted effect of over 70% in size; note: potency is the fitted concentration of half-maximal effect
# [6] = Primary qHTS for inhibitors of nuclear receptor binding SET domain protein 2 (NSD2) in an RCH-ACV wild type WT cells (2C) (AID 1645877); note: nearly all actives have a fitted effect of over 70% in size; note: potency is the fitted concentration of half-maximal effect
# [7] = qHTS to identify inhibitors of the type 1 interferon - major histocompatibility complex class I in skeletal muscle: primary screen against the NCATS Mechanism Interrogation Plate v5.0 (MIPE) Libary (AID 1347411);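 note: plate controls were vehicle for no effect and reference inhibitor for full effect; nearly all actives have a fitted effect of over 65% in size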
# Procedure, shortened: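 Luminescence from CRISPR HiBit-tagged endogenous HLA-B in human myoblasts reported MHC class I level after 24 h of IFN-beta (4 ng/ml) plus compound. Compounds ran as 11-point 1:3 series, top 46 uM final.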
# [8] = molecular target: Phospholipid hydroperoxide glutathione peroxidase GPX4 (Homo sapiens) (UniProt P36969); experiment: Primary qHTS Assay for Inhibitors of Recombinant Selenoprotein Glutathione Peroxidase 4 (GPX4) (AID 1845192); settings: outcome: dose series up to 50 µM unless noted; note: % is set by controls: 0 for no effect and ±100 for the full control effect; nearly all actives have a fitted effect of over 65% in size
# Chain of Phospholipid hydroperoxide glutathione peroxidase GPX4 (Homo sapiens) (P36969 whole entry, looked up): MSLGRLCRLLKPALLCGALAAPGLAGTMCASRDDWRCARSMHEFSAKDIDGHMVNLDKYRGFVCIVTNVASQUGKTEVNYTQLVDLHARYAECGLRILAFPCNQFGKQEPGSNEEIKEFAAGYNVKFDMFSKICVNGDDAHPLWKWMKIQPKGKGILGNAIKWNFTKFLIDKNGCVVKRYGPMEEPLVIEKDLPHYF
# Procedure, shortened: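 Steps: GPX4 plus compound, 30 min RT; add GR/GSH/NADPH master mix; start with cumene hydroperoxide; read 340/450 nm fluorescence at 0 and 15 min. Finals were 200 nM GPX4, 1 mM GSH, 0.5 mM CHP, 0.5 mM NADPH, 100 nM GR.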
# [9] = qHTS drug screen for cell cycle checkpoint inhibitors in PARPi-resistant BRCA-mutant ovarian cancer cell lines. (AID 1963452; calls by dose curve); settings: PEO1/OlaR viability, CellTiter-Glo luminescence, 96 h, stronger effect = lower value
# Procedure, shortened: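 PEO1, PEO4 and PEO1/OlaR ovarian cancer cells, 600 per well, exposed 96 h at 37C to a dilution series. Viability read by CellTiter-Glo luminescence, normalized to DMSO and empty wells; activity summarized as Z-AUC.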
# [10] = molecular target: N-terminal Xaa-Pro-Lys N-methyltransferase 1 (Homo sapiens) (UniProt Q9BV86); experiment: Confirmatory qHTS for Inhibitors of N-terminal methyltransferase 1 (NTMT1): MTaseGlo Assay (AID 1645874)
# Chain of N-terminal Xaa-Pro-Lys N-methyltransferase 1 (Homo sapiens) (Q9BV86 whole entry, looked up): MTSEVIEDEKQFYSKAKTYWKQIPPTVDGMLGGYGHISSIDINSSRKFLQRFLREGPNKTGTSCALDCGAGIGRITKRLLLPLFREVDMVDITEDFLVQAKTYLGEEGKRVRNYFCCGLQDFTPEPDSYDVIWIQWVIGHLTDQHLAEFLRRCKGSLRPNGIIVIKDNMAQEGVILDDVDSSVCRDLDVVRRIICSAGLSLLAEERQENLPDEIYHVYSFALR
# Procedure, shortened: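 Room-temperature NTMT1 reaction, 30 min, with 100 uM SAM and 1 uM SPKRIA substrate; enzyme 125 nM. Read-out: MTase-Glo luminescence, normalized to no-enzyme and DMSO controls.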
# [11] = molecular target: Catechol O-methyltransferase (Homo sapiens) (UniProt P21964); experiment: Confirmatory Screen for Target Class Profiling of Small Molecule Inhibitors of Methyltransferases (AID 1745852; calls by dose curve; note: potency is the fitted concentration of half-maximal effect); settings: MTase-Glo luminescence, SAH detection, recombinant enzyme; measured here: COMT max response; stronger effect = lower value
# Chain of Catechol O-methyltransferase (Homo sapiens) (P21964 whole entry, looked up): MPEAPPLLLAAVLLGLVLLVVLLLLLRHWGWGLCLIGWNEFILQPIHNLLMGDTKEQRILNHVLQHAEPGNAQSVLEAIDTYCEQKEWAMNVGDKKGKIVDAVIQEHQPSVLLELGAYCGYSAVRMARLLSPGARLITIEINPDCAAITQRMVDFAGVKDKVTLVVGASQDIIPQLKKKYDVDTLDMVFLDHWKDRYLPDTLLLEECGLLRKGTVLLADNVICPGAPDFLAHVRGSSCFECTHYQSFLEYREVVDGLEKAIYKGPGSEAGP
# [12] = molecular target: Guanidinoacetate N-methyltransferase (Homo sapiens) (UniProt Q14353); experiment: as above; settings: activity change, negative = inhibition: at 57.3 µM (top of the series) unless noted
# [13] = molecular target: Nicotinamide N-methyltransferase (Homo sapiens) (UniProt P40261); experiment: as above; settings: MTase-Glo luminescence, SAH detection, recombinant enzyme; measured here: NNMT max response; stronger effect = lower value
# Chain of Nicotinamide N-methyltransferase (Homo sapiens) (P40261 whole entry, looked up): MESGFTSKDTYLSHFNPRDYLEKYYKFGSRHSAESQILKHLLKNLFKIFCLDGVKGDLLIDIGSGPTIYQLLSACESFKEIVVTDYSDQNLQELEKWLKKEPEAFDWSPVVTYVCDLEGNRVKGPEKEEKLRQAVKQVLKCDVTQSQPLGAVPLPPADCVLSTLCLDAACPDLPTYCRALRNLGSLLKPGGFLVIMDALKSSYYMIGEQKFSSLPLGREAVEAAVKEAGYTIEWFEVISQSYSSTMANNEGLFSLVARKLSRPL
# [14] = molecular target: Phenylethanolamine N-methyltransferase (Homo sapiens) (UniProt P11086); experiment: as above; settings: MTase-Glo luminescence, SAH detection, recombinant enzyme; measured here: PNMT max response; stronger effect = lower value
# Chain of Phenylethanolamine N-methyltransferase (Homo sapiens) (P11086 whole entry, looked up): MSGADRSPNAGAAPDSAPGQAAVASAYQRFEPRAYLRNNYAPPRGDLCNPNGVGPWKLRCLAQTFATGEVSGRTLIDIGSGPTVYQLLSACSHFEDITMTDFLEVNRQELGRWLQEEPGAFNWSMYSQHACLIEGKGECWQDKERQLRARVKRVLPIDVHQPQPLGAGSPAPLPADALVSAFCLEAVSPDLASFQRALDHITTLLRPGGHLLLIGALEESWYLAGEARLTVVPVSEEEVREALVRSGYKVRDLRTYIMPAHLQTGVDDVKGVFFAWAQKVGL
# [15] = Primary qHTS for small molecule stabilizers of the endoplasmic reticulum resident proteome: Secreted ER Calcium Modulated Protein (SERCaMP) assay (AID 1508630); note: % is set by controls: 0 for no effect and ±100 for the full control effect
# Procedure, shortened: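 The SH-SY5Y reporter protocol was run at 3 concentrations up to 38.3 uM (primary) or 11 concentrations (follow-up): 16 h compound, 100 nM thapsigargin for 4 h, then extracellular luciferase luminescence.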
# [16] = measured here: PEO1 parental Z-AUC
compound,measurement,setting,value
O=C1CCCC2=C1C(c1ccncc1Br)N=C(Nc1nc3ccccc3o1)N2 (stereo unspecified),Potency,[1],inactive
same,Potency,[2],inactive
same,outcome,[3],inactive
same,Potency,[4],inactive
Clc1ccc2ncc(-c3cccc(NC4CCNCC4)n3)n2c1,Potency,[1],3660 nM (active)
same,Potency,[2],16400 nM (active)
same,outcome,[3],inactive
same,Potency,[5],366 nM (active)
same,Potency,[6],259 nM (active)
same,Potency,[4],inactive
CN[C@H]1CCN(C(=O)c2ccc(Nc3ncc(F)c(-c4cnc(C)n4C(C)C)n3)cc2)C1,Potency,[1],58 nM (active)
same,Potency,[2],6510 nM (active)
same,Potency,[5],92 nM (active)
same,Potency,[6],116 nM (active)
Cc1ccc([N+](=O)[O-])cc1S(=O)(=O)N(C)/N=C\c1cnc2ccc(Br)cn12,Potency,[1],164 nM (active)
same,Potency,[2],231 nM (active)
same,Potency,[5],58 nM (active)
same,Potency,[6],51.7 nM (active)
CCOc1ccc(/C=C2\SC(=O)N(CCN)C2=O)cc1,Potency,[1],inactive
same,Potency,[2],inactive
same,Potency,[5],inactive
same,Potency,[6],inactive
Cc1ccc(NS(=O)(=O)c2cc3c(cc2NC(C)CO)NC(=O)CC3)cc1C (stereo unspecified),Potency,[1],inactive
same,Potency,[2],inactive
same,outcome,[3],inactive
same,Potency,[4],inactive
C#Cc1cccc(Nc2ncnc3cc4c(cc23)OCCOCCOCCO4)c1,Potency,[1],inactive
same,Potency,[2],inactive
same,Potency,[7],inactive
same,Potency,[4],inactive
same,Potency,[8],inactive
same,Z-AUC,[9],0.644 (inactive)
same,Z-AUC,[9]; [16],0.664
same,Z-AUC,[9]; measured here: PEO4 Z-AUC,0.297
CCn1c(=O)c2cc(C(N)=O)c(N)nc2n(C2CC2)c1=O,Potency,[1],inactive
same,Potency,[2],inactive
same,Potency,[5],inactive
same,Potency,[6],inactive
NC(=O)c1ncn(C2O[C@H](CO)[C@@H](O)[C@H]2O)c1N (stereo partly specified),Potency,[1],inactive
same,Potency,[2],inactive
same,Potency,[5],inactive
same,Potency,[6],inactive
Cc1nc(CN(C)c2ncnc3ccc(-c4ccc5c(c4)OCO5)cc23)cs1,Potency,[1],16400 nM (active)
same,Potency,[2],20600 nM (active)
same,outcome,[3],inactive
same,Potency,[10],4260 nM (active)
same,Potency,[5],8200 nM (active)
same,Potency,[6],9200 nM (active)
same,activity,[11],-89.6%
same,Potency,[12],19200 nM (active)
same,activity,[13],-80.4%
same,activity,[14],-90.3%
same,Potency,[4],inactive
Cc1cc(Nc2nc(NC(C)c3ccc(F)cc3)c(C#N)cc2F)n[nH]1 (stereo unspecified),Potency,[1],164 nM (active)
same,Potency,[2],731 nM (active)
same,Potency,[5],920 nM (active)
same,Potency,[6],731 nM (active)
Cc1cc(I)ccc1Nc1c(C(=O)NOCC2CC2)cc(F)c(F)c1F,Potency,[1],23100 nM (active)
same,Potency,[2],18400 nM (active)
same,Potency,[15],inactive
same,Potency,[5],8330 nM (active)
same,Potency,[6],7420 nM (active)
same,Potency,[4],inactive
same,Z-AUC,[9],0.467 (inactive)
same,Z-AUC,[9]; [16],0.0632
same,Z-AUC,[9]; measured here: PEO4 Z-AUC,0.231
